Assay results published in PubChem BioAssay (NCI).
This is part of a sample that, as a whole, favours compounds with a hit. Of some 79,000 tested, about 15% had one in any assay. Values without a mark were called inactive. Calls of active or inactive are those of the source. Cut-off read from the data, not from the text of the source: active = growth inhibition above about 70%; inactive = the rest.

Columns and labels:
[1] = NCI Yeast Anticancer Drug Screen. Data for the rad50 strain (AID 155);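 note: 0% = growth of vehicle-only cultures of the same strain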; settings: S. cerevisiae rad50 strain growth inhibition, stronger effect = higher value
Procedure, shortened: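 Inhibition values express reduced yeast growth in compound-treated cultures relative to vehicle-treated controls.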

[2] = NCI Yeast Anticancer Drug Screen. Data for the mec2-1 strain (AID 157); settings: S. cerevisiae mec2-1 strain, stronger effect = higher value
Procedure, shortened: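 Readout is yeast growth inhibition, normalised to vehicle-treated controls, in the mec2-1 strain exposed to compound.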

[3] = NCI Yeast Anticancer Drug Screen. Data for the sgs1 mgt1 strain (AID 161);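 note: 0% = growth of cultures given vehicle only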; settings: S. cerevisiae sgs1 mgt1 strain, stronger effect = higher value
Procedure, shortened: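 This yeast growth screen uses a strain with defined DNA-repair lesions; compound-treated growth is compared with vehicle-treated growth.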

[4] = NCI Yeast Anticancer Drug Screen. Data for the cln2 rad14 strain (AID 165);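 note: 0% = growth equal to vehicle treated cultures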; settings: S. cerevisiae cln2 rad14 strain, stronger effect = higher value
Procedure, shortened: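 Relative to vehicle controls, growth inhibition of compound-treated cln2 rad14 yeast was recorded.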

[5] = NCI Yeast Anticancer Drug Screen. Data for the bub3 strain (AID 167); settings: S. cerevisiae bub3 mutant strain, stronger effect = higher value
Procedure, shortened: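 Steps: expose the mutant yeast strain to compound; grow alongside vehicle-treated cultures; measure growth; express inhibition against the vehicle cultures.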

[6] = NCI Yeast Anticancer Drug Screen. Data for the mlh1 rad18 strain (AID 175); settings: S. cerevisiae mlh1 rad18 strain growth inhibition, stronger effect = higher value
Procedure, shortened: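 Test agents were incubated with a yeast strain of defined genotype (DNA damage repair defect). Inhibition of growth was derived by comparison with vehicle-exposed cultures.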

[7] = at 5.0 µM (retest, dose inferred, filed as 0.5)
[8] = at 50.0 µM (retest, dose inferred, filed as 5.0)

Row | Compound | growth inhibition [1, 7] | growth inhibition [1, 8] | growth inhibition ([1]; at 50.0 µM) | growth inhibition [2, 7] | growth inhibition [2, 8] | growth inhibition ([2]; at 50.0 µM) | growth inhibition [3, 7] | growth inhibition [3, 8] | growth inhibition ([3]; at 50.0 µM) | growth inhibition [4, 7] | growth inhibition [4, 8] | growth inhibition ([4]; at 50.0 µM) | growth inhibition [5, 7] | growth inhibition [5, 8] | growth inhibition ([5]; at 50.0 µM) | growth inhibition [6, 7] | growth inhibition [6, 8] | growth inhibition ([6]; at 50.0 µM)
1 | Clc1ccc(OCC(Cn2ccnc2)c2ccc(Cl)cc2)cc1 (configuration not stated) | 74% (active) | 91% (active) | 99.8% (active) | 55% | 80% (active) | 99.9% (active) | 70% (active) | 97% (active) | 99.8% (active) | 60% | 89% (active) | 99.5% (active) | 73% (active) | 98% (active) | 99.8% (active) | 64% | 97% (active) | 99.2% (active)
2 | Cc1nc(-c2ccc(N=Cc3ccc(N(CCOS(C)(=O)=O)CCOS(C)(=O)=O)cc3Cl)cc2)c(C)s1 | 1% | 33% | 40.1% | -68% | -1% | 13.1% | 2% | 17% | 55.3% | 6% | -4% | -9.2% | 0% | -1% | -8.8% | 4% | 37% | 73% (active)
3 | c1ccc(-n2c3ccccc3c3ccccc32)cc1 | 4% | 11% | 86.7% (active) | 4% | 3% | 82.2% (active) | 1% | 9% | 88.2% (active) | 1% | -12% | 37.9% | 5% | 21% | 88.2% (active) | -1% | 11% | 84.5% (active)
4 | c1ccc2c3ccn4ccc5c6ccccc6[nH]c5c4c-3nc2c1 | 38% | 96% (active) | 65.3% | 28% | 88% (active) | 47.1% | 27% | 93% (active) | 47.2% | 24% | 39% | 34.1% | 29% | 96% (active) | 43.8% | 33% | 98% (active) | 85.4% (active)
5 | C=C1C(=O)C23OC2C1CCC(=O)C1(C)CC[C@H](OC(C)=O)C(C)(C)[C@H]1CC3O (some centres not stated) | 86% (active) | 79% (active) | 99.2% (active) | 92% (active) | 31% | 100% (active) | 92% (active) | 42% | 99.5% (active) | 71% (active) | 16% | 99.2% (active) | 92% (active) | 27% | 99.2% (active) | 92% (active) | 38% | 99% (active)
6 | O=C1OC(c2ccccc2)(c2ccccc2)CC1CN1CCOCC1 (configuration not stated) | -16% | 73% (active) | 87.8% (active) | -4% | 87% (active) | 82.6% (active) | -1% | 84% (active) | 90% (active) | -9% | 72% (active) | 66% | 1% | 93% (active) | 87% (active) | 2% | 88% (active) | 79.7% (active)
7 | N#CC1(C#N)C2C=CC(C3CCC=C32)C1(C#N)C#N (configuration not stated) | 14% | 93% (active) | 0.4% | 17% | 97% (active) | 45.3% | 11% | 96% (active) | 60.5% | 10% | 60% | -16.2% | 25% | 97% (active) | 95% (active) | 25% | 97% (active) | 68.8%
8 | CC(=O)Oc1ccc2ccccc2c1CN(Cc1c(OC(C)=O)ccc2ccccc12)C(C)=O | 9% | 64% | 88.8% (active) | 9% | 53% | 72.8% (active) | 4% | 84% (active) | 89.6% (active) | 3% | 88% (active) | 93.8% (active) | 3% | 80% (active) | 93.8% (active) | 11% | 85% (active) | 55%
9 | COc1cccc2c1C(=O)c1c(O)c3c(c(O)c1C2=O)CC(O)(C(C)=O)CC3OC1CC(N/C(C)=C/C(C)=O)C(O)C(C)O1 (configuration not stated) | 91% (active) | 95% (active) | 88.5% (active) | 65% | 98% (active) | 90% (active) | 45% | 98% (active) | 88.9% (active) | 60% | 98% (active) | 88.4% (active) | 69% | 98% (active) | 85.8% (active) | 79% (active) | 97% (active) | 88.4% (active)
